Substitutions are numbered along the chain they refer to.
Key:
Assay in all cases: protein-binding microarray (PBM); PBM: ~300 nM protein, 6 mM HEPES pH 7.8, 80 mM KCl, 0.5 mM EDTA, 0.5 mM EGTA, 6% glycerol, 35 ng/ul poly-dIdC, 1% milk, 1 h, room temperature; Ap Aiptasia and Nv Nematostella (sea anemones) / Co Capsaspora / Aq Amphimedon (sponge) / Dm Drosophila / Hu human; RHD is the Rel homology domain; high values mean tight binding
Details in all cases: dsDNA, one strand shown
GST-Ap-NF-kB RHD = biological target: T1, GST-Ap-NF-kB RHD (Exaiptasia pallida (Aiptasia), UniProt A0A913YAJ5 2-422)
T1 sequence: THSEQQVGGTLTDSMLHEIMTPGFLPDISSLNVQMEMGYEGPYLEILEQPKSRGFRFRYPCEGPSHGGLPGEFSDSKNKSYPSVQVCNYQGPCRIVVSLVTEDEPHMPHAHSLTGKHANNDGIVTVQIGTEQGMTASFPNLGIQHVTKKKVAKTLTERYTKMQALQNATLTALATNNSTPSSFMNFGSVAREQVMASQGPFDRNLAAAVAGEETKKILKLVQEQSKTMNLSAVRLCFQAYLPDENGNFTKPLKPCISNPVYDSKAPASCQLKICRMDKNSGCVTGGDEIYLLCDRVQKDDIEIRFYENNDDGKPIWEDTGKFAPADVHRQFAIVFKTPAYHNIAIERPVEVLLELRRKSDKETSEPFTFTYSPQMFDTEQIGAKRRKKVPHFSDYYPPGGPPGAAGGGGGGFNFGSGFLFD

[1] = biological target: T2, GST-Nv-NF-kB (Cys allele) (Nematostella vectensis, UniProt E5G601 2-411)
T2 sequence: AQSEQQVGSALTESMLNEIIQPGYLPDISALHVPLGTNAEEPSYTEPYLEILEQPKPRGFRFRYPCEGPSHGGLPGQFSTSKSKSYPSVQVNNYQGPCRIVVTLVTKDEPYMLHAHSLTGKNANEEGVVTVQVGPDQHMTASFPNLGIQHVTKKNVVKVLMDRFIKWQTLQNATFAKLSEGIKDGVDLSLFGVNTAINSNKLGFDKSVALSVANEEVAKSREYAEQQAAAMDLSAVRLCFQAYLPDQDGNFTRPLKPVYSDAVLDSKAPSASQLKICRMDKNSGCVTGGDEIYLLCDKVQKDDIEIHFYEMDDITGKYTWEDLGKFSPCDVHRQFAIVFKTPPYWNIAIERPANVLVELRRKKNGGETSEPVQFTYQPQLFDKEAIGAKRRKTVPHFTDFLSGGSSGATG

[2] = biological target: T3, GST-Nv-NF-kB (Ser allele) (Nematostella vectensis, UniProt A7UNT2 2-411)
T3 sequence: T2 sequence with Q21R, C66S, S207N, E215Q, V217A, E225K, A268E, D399E

GST-Co-NF-kB = biological target: T4, GST-Co-NF-kB (Capsaspora owczarzaki, UniProt F1ARL5 200-546)
T4 sequence: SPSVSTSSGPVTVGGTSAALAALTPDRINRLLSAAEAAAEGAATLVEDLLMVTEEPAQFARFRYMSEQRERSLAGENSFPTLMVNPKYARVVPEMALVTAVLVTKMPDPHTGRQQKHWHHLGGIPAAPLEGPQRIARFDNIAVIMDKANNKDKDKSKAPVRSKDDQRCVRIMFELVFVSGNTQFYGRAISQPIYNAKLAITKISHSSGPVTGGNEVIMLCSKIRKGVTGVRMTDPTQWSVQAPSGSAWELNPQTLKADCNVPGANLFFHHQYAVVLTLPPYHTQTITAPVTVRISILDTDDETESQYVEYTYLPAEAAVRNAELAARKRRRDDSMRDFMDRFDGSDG

GST-Dm-Relish = biological target: T5, GST-Dm-Relish (Drosophila melanogaster, UniProt Q94527 99-473)
T5 sequence: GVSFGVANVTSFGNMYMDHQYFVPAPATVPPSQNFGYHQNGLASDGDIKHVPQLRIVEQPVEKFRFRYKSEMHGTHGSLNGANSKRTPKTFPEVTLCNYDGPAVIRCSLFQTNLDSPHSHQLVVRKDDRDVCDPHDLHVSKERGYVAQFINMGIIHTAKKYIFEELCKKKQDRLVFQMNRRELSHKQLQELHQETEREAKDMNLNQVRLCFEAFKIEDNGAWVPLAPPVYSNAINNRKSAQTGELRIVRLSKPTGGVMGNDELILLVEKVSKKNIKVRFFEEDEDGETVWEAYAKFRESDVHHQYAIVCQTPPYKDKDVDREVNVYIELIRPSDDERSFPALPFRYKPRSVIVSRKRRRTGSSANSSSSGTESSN

GST-Aq-NF-kB = biological target: T6, GST-Aq-NF-kB (Amphimedon queenslandica, UniProt A9Y5G7 2-389)
T6 sequence: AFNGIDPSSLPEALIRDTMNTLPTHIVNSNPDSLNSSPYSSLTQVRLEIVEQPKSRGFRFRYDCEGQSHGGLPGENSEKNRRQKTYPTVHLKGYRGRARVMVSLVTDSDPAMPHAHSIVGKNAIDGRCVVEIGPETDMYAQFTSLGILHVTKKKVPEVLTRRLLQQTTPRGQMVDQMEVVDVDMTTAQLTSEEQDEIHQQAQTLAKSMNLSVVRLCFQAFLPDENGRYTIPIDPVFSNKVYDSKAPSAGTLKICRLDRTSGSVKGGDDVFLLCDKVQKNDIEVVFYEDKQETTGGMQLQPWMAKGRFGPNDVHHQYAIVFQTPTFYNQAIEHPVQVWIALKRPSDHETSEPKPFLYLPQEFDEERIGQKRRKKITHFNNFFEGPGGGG

GST-Hu-p50 = GST-Hu-p50 (Homo sapiens, UniProt P19838 7-356)
Sequence of GST-Hu-p50 (P19838 7-356): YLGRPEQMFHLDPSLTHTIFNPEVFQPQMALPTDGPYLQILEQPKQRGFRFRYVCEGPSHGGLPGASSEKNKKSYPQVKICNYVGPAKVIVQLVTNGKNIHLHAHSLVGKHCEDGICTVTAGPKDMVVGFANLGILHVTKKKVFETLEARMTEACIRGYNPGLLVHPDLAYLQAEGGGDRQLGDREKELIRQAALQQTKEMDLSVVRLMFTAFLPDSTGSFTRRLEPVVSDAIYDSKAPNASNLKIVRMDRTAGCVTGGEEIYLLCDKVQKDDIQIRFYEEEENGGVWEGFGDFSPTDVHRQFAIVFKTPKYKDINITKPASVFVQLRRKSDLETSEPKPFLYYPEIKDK

Sequence	binding signal (GST-Ap-NF-kB RHD) [z-score]	binding signal [1] [z-score]	binding signal [2] [z-score]	binding signal (GST-Co-NF-kB) [z-score]	binding signal (GST-Dm-Relish) [z-score]	binding signal (GST-Aq-NF-kB) [z-score]	binding signal (GST-Hu-p50) [z-score]
CCGATTAACATCAAAACCCCCCATGATGTTAATCGGGTCTTGATTCGCTTGACGCTGCTG	8.56	6.62	6.57	4.66	9.53	7.39	6.77
CCGATTAACATCACATCCCCCCCTGATGTTAATCGGGTCTTGATTCGCTTGACGCTGCTG	6.1	4.66	4.88	6.54	4.53	4.42	4.32
CCGATTAACATCAGGGGGACACCTGATGTTAATCGGGTCTTGATTCGCTTGACGCTGCTG	5.64	4.46	4.25	5.26	4.25	5.46	4.49
CCGATTAACATCAAAAACCCCCATGATGTTAATCGGGTCTTGATTCGCTTGACGCTGCTG	9.51	8.21	9	3.93	9.82	7.68	7.91
CCGATTAACATCAAAAGGGGATATGATGTTAATCGGGTCTTGATTCGCTTGACGCTGCTG	4.87	5.63	7.56	2.09	2.06	3.8	4.41
CCGATTAACATCAGGGGGAAGTATGATGTTAATCGGGTCTTGATTCGCTTGACGCTGCTG	5.44	6.23	7.96	8.17	5.72	5.16	5.57
CCGATTAACATCAAACATTCCCATGATGTTAATCGGGTCTTGATTCGCTTGACGCTGCTG	1.96	3.21	2.5	2.38	1.59	3.52	2.11
CCGATTAACATCAATTATTCCCCTGATGTTAATCGGGTCTTGATTCGCTTGACGCTGCTG	6.67	9.08	9.75	9.22	5.24	5.63	6.11
CCGATTAACATCAGGGGAAATGATGATGTTAATCGGGTCTTGATTCGCTTGACGCTGCTG	5.75	6.87	9.61	7.35	2.27	4.43	5.37
CCGATTAACATCAGGGAATTTTATGATGTTAATCGGGTCTTGATTCGCTTGACGCTGCTG	6.12	9.33	8.44	4.82	6.83	8.16	6.55

— article PMC5700166
